{"source": "the supplement of paper PMC4466140", "test_in_all_cases": "SPOT peptide array binding signal intensity (averaged, normalized) (arbitrary units (background-subtracted, floor 0; scale differs between SH3 domains)); higher = stronger binding of the SH3 domain to the peptide", "key": {"AgAbp1": {"target": "AgAbp1", "outline": "(§1)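 E. coli BL21(DE3) was used to express GST-fused SH3 domains from four yeast species, which were then purified on glutathione Sepharose. These were incubated at 10 μg/ml in TBS-based blocking buffer overnight at 4°C on cellulose membranes carrying synthetic 15-mer peptides, in which cysteines were replaced by serines. Binding signal is the replicate average of normalized, background-subtracted spot intensity, in arbitrary units that differ between domains.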"}, "AgBbc1": {"target": "AgBbc1", "outline": "as §1"}, "AgBem1-D1": {"target": "AgBem1-D1", "outline": "as §1"}, "AgBzz1-D1": {"target": "AgBzz1-D1", "outline": "as §1"}, "AgBzz1-D2": {"target": "AgBzz1-D2", "outline": "as §1"}, "AgCyk3": {"target": "AgCyk3", "outline": "as §1"}, "AgFus1": {"target": "AgFus1", "outline": "as §1"}, "AgHof1": {"target": "AgHof1", "outline": "as §1"}, "AgHse1": {"target": "AgHse1", "outline": "as §1"}, "AgLsb1": {"target": "AgLsb1", "outline": "as §1"}, "AgLsb4": {"target": "AgLsb4", "outline": "as §1"}, "AgMyo5": {"target": "AgMyo5", "outline": "as §1"}, "AgNbp2": {"target": "AgNbp2", "outline": "as §1"}, "AgRvs167": {"target": "AgRvs167", "outline": "as §1"}, "AgSho1": {"target": "AgSho1", "outline": "as §1"}, "AgSla1-D1-D2": {"target": "AgSla1-D1-D2", "outline": "as §1"}, "AgSla1-D3": {"target": "AgSla1-D3", "outline": "as §1"}, "CaAbp1-D1": {"target": "CaAbp1-D1", "outline": "as §1"}, "CaAbp1-D2": {"target": "CaAbp1-D2", "outline": "as §1"}, "CaBbc1": {"target": "CaBbc1", "outline": "as §1"}, "CaBem1-D1": {"target": "CaBem1-D1", "outline": "as §1"}, "CaBzz1-D1": {"target": "CaBzz1-D1", "outline": "as §1"}, "CaBzz1-D2": {"target": "CaBzz1-D2", "outline": "as §1"}, "CaCyk3": {"target": "CaCyk3", "outline": "as §1"}, "CaFus1": {"target": "CaFus1", "outline": "as §1"}, "CaHof1": {"target": "CaHof1", "outline": "as §1"}, "CaHse1": {"target": "CaHse1", "outline": "as §1"}, "CaLsb1": {"target": "CaLsb1", "outline": "as §1"}, "CaLsb4": {"target": "CaLsb4", "outline": "as §1"}, "CaMyo5": {"target": "CaMyo5", "outline": "as §1"}}}
{"binder": "DKKTKPTPPPKPSHL", "values": [{"measurement": "SPOT peptide array binding signal intensity", "setting": "AgAbp1", "result": 1090}, {"measurement": "SPOT peptide array binding signal intensity", "setting": "AgBbc1", "result": 24.8}, {"measurement": "SPOT peptide array binding signal intensity", "setting": "AgBem1-D1", "result": "≤ 0"}, {"measurement": "SPOT peptide array binding signal intensity", "setting": "AgBzz1-D1", "result": 61}, {"measurement": "SPOT peptide array binding signal intensity", "setting": "AgBzz1-D2", "result": 34.5}, {"measurement": "SPOT peptide array binding signal intensity", "setting": "AgCyk3", "result": 1}, {"measurement": "SPOT peptide array binding signal intensity", "setting": "AgFus1", "result": 6}, {"measurement": "SPOT peptide array binding signal intensity", "setting": "AgHof1", "result": 18.5}, {"measurement": "SPOT peptide array binding signal intensity", "setting": "AgHse1", "result": "≤ 0"}, {"measurement": "SPOT peptide array binding signal intensity", "setting": "AgLsb1", "result": "≤ 0"}, {"measurement": "SPOT peptide array binding signal intensity", "setting": "AgLsb4", "result": "≤ 0"}, {"measurement": "SPOT peptide array binding signal intensity", "setting": "AgMyo5", "result": "≤ 0"}, {"measurement": "SPOT peptide array binding signal intensity", "setting": "AgNbp2", "result": "≤ 0"}, {"measurement": "SPOT peptide array binding signal intensity", "setting": "AgRvs167", "result": 0.167}, {"measurement": "SPOT peptide array binding signal intensity", "setting": "AgSho1", "result": 45}, {"measurement": "SPOT peptide array binding signal intensity", "setting": "AgSla1-D1-D2", "result": "≤ 0"}, {"measurement": "SPOT peptide array binding signal intensity", "setting": "AgSla1-D3", "result": 2}, {"measurement": "SPOT peptide array binding signal intensity", "setting": "CaAbp1-D1", "result": 1790}, {"measurement": "SPOT peptide array binding signal intensity", "setting": "CaAbp1-D2", "result": 3130}, {"measurement": "SPOT peptide array binding signal intensity", "setting": "CaBbc1", "result": 50.8}, {"measurement": "SPOT peptide array binding signal intensity", "setting": "CaBem1-D1", "result": "≤ 0"}, {"measurement": "SPOT peptide array binding signal intensity", "setting": "CaBzz1-D1", "result": 1480}, {"measurement": "SPOT peptide array binding signal intensity", "setting": "CaBzz1-D2", "result": 262}, {"measurement": "SPOT peptide array binding signal intensity", "setting": "CaCyk3", "result": "≤ 0"}, {"measurement": "SPOT peptide array binding signal intensity", "setting": "CaFus1", "result": "≤ 0"}, {"measurement": "SPOT peptide array binding signal intensity", "setting": "CaHof1", "result": 0.75}, {"measurement": "SPOT peptide array binding signal intensity", "setting": "CaHse1", "result": 8.5}, {"measurement": "SPOT peptide array binding signal intensity", "setting": "CaLsb1", "result": 0.5}, {"measurement": "SPOT peptide array binding signal intensity", "setting": "CaLsb4", "result": "≤ 0"}, {"measurement": "SPOT peptide array binding signal intensity", "setting": "CaMyo5", "result": "≤ 0"}]}
